In PubChem BioAssay (Tox21):
Records with an inconclusive call do not appear. The source made the active and inactive calls. Unless noted, calls come from the whole dose curve.

Legend:
[1] = Nuclear factor erythroid 2-related factor 2/antioxidant responsive element (Nrf2/ARE) small molecule agonists: qHTS cell viability counter screen in human keratinocytes (AID 1919968; active = well fitted curve in the direction sought with a large enough effect in the repeat runs; an effect the other way counts as inactive or inconclusive; note: nearly all actives have a fitted effect of over 55% in size)
Summary of the method: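 Cytotoxicity was multiplexed with the Nrf2/ARE luciferase assay in the same wells. Stably transfected HaCaT keratinocytes were treated with test compounds for 23 h at 37 C. Cell viability was then measured by CellTiter-Fluor fluorescence.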

[2] = Nuclear factor erythroid 2-related factor 2/antioxidant responsive element (Nrf2/ARE) small molecule agonists: luciferase reporter gene qHTS assay in human keratinocytes (AID 1919969); note: nearly all actives have a fitted effect of over 35% in size
[3] = target: Gonadotropin-releasing hormone receptor (Homo sapiens) (UniProt P30968); experiment: Human gonadotropin-releasing hormone receptor (GnRHR) small molecule agonists, calcium flux assay in GnRHR-HEK293 cells (AID 1920063); note: nearly all actives have a fitted effect of over 35% in size; note: potency is the fitted concentration of half-maximal effect
Summary of the method: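 Agonist activity was measured as intracellular calcium flux in HEK293 cells engineered to stably express human GnRHR. After dye loading for 1 hour at 37 C, compounds in DMSO were added and fluorescence was followed for 3 minutes.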

[4] = target: KiSS-1 receptor (Homo sapiens) (UniProt Q969F8); experiment: Human kisspeptin (KISS1R) small molecule agonists, calcium flux assay in KISS1R-HEK293 cells (AID 1920064; active = well fitted curve in the direction sought with a large enough effect in the repeat runs; an effect the other way counts as inactive or inconclusive)
Summary of the method: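 Agonist activity is monitored as intracellular calcium rise in engineered HEK293 cells carrying human KISS1R. Cells are dye-loaded for 1 h at 37 C before compound addition, and fluorescence is recorded for 3 min.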

[5] = G protein-coupled receptor (GPCR) small molecule agonists, calcium flux assay: HEK293 wild type cell line counter screen (AID 1920065)
Summary of the method: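 Seed cells, incubate 18 h (37 C, 5% CO2); add calcium dye, 1 h at 37 C; pin-transfer compounds, ATP control or DMSO; read fluorescence 480/540 nm each second for 3 min.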

[6] = p53 small molecule agonists, cell-based qHTS assay with rat liver microsomes (AID 1963578)
Summary of the method: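 Read-out is beta-lactamase reporter fluorescence (LiveBLAzer, 2 h, room temperature, dark) in p53RE-bla cells treated 16 h at 37 C with compound, rat liver microsomes and NADPH, both 0.5 mg/mL final.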

[7] = p53 small molecule agonists, cell-based qHTS assay with human liver microsomes: qHTS cell viability counter screen (AID 1963579); note: nearly all actives have a fitted effect of over 45% in size; note: potency is the fitted concentration of half-maximal effect
Summary of the method: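 Cells carrying the p53 response-element beta-lactamase reporter are treated for 16 h at 37 C with test compounds in the presence of human liver microsomes and NADPH (both 0.5 mg/mL final); ATP-based CellTiter-Glo luminescence then reports viability.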

[8] = p53 small molecule agonists, cell-based qHTS assay: qHTS cell viability counter screen (AID 1963581); note: nearly all actives have a fitted effect of over 45% in size
Summary of the method: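 Viability was counter-screened in parallel with the p53 agonist reporter by measuring intracellular ATP luminescence in the same HCT-116 p53RE-bla wells after 16 h compound treatment at 37 C.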

[9] = p53 small molecule agonists, cell-based qHTS assay (AID 1963582; active = well fitted activation curve with a large enough effect in the signal ratio in the repeat runs, not every such curve was filed as active; the % refers to the signal ratio)
Summary of the method: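 Cells carrying a p53-responsive bla reporter are treated with test compounds for 16 h at 37 C; beta-lactamase activity is then detected with LiveBLAzer B/G FRET substrate after 2 h at room temperature.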

[10] = target: 5-hydroxytryptamine receptor 2A (Homo sapiens) (UniProt P28223); experiment: 5-hydroxytryptamine receptor 2A (HTR2A) small molecule agonists, cell-based qHTS assay (AID 1963587); note: nearly all actives have a fitted effect of over 30% in size
Summary of the method: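 HTR2A-CHO cells, plated 18 h at 37 C/5% CO2, dye-loaded 1 h at 37 C; compounds in DMSO added by pin tool (agonist mode). Intracellular calcium flux read as kinetic fluorescence on FDSS over 2 min at 1 s intervals.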

[11] = target: Muscarinic acetylcholine receptor M1 (Homo sapiens) (UniProt P11229); experiment: Cholinergic receptor muscarinic 1 (CHRM1) small molecule antagonists, cell-based qHTS assay (AID 1963588); note: nearly all actives have a fitted effect of over 40% in size
Summary of the method: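 Compounds were tested at 15 concentrations in three independent runs. Dye-loaded CHRM1-CHO cells were exposed 5 min at room temperature before stimulation by acetylcholine added at 50nM. Intracellular calcium was read kinetically on FDSS for 3 min.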

[12] = target: Muscarinic acetylcholine receptor M1 (Homo sapiens) (UniProt P11229); experiment: Cholinergic receptor muscarinic 1 (CHRM1) small molecule agonists, cell-based qHTS assay (AID 1963589); note: nearly all actives have a fitted effect of over 35% in size
Summary of the method: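 Cells were plated and incubated 18 h at 37 C/5% CO2, loaded with calcium dye for 1 h at 37 C, then treated with compounds in DMSO. Fluorescence was recorded kinetically at 1 sec intervals.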

[13] = cAMP Responsive Elements (CRE) small molecule agonists, cell-based qHTS assay (AID 1963590)
Summary of the method: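 Cells carrying a CRE-driven beta-lactamase reporter (HEK 293T) are seeded, incubated overnight (18 h), and treated with test compounds for 3 h at 37 C; reporter activity is then detected with a FRET substrate after 2 h at room temperature.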

[14] = cAMP Responsive Elements (CRE) small molecule antagonists, cell-based qHTS assay (AID 1963591; active = well fitted inhibition curve with a large enough effect in the signal ratio in the repeat runs, not every such curve was filed as active; the % refers to the signal ratio)
Summary of the method: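 Cells (CRE-bla HEK 293T, DMEM with 10% dialyzed FBS and 25 mM HEPES) are seeded and incubated 18 h. Compounds are added with NKH477 agonist at 0.25 uM final for 3 h, then FRET substrate for 2 h.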

[15] = target: Beta-2 adrenergic receptor (Homo sapiens) (UniProt P07550); experiment: Adrenergic beta2 receptor (ADRB2) small molecule antagonists, cell-based qHTS assay (AID 1963592); note: series mostly up to about 92 µM; nearly all actives have a fitted effect of over 50% in size
Summary of the method: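 Assay format: CHO-ADRB2 cells, 18-20hr seeding at 37C/5% CO2, then compound plus 1nM isoproterenol agonist mix for 0.5hr RT. Homogeneous time-resolved fluorescence cAMP detection after 1hr, expressed as 665/615 nm ratio.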

[16] = target: Beta-2 adrenergic receptor (Homo sapiens) (UniProt P07550); experiment: Adrenergic beta2 receptor (ADRB2) small molecule agonists, cell-based qHTS assay (AID 1963593); note: potency is the fitted concentration of half-maximal effect;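 for activation: CHO cells stably overexpressing human ADRB2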
Summary of the method: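 CHO cells stably over-expressing ADRB2 were plated overnight at 37C, then dosed with compounds plus a stimulation mix containing 100uM IBMX and 25uM Ro-20-1724 for 0.5hr at room temperature. cAMP was measured by HTRF competition, 1hr.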

[17] = target: D(2) dopamine receptor (Homo sapiens) (UniProt P14416); experiment: Dopamine D2 receptor (DRD2) small molecule agonists, cell-based qHTS assay (AID 1963594); note: nearly all actives have a fitted effect of over 35% in size
Summary of the method: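 HEK293 cells stably expressing DRD2 were cultured 24 h at 37 C, then given Ro20-1724 (0.1 mM final) and compounds for 10 min at room temperature. NKH477 (200nM) was then added for 30 min. cAMP was read by HTRF.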

[18] = target: D(2) dopamine receptor (Homo sapiens) (UniProt P14416); experiment: Dopamine D2 receptor (DRD2) small molecule antagonists, cell-based qHTS assay (AID 1963595; active = well fitted inhibition curve with a large enough effect in the signal ratio in the repeat runs, with a control signal flat; the % refers to the signal ratio; note: potency is the fitted concentration of half-maximal effect)
Summary of the method: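 In this cell-based antagonist screen, compounds act for 10 min at room temperature before a 30 min challenge with 12 nM quinpirole and 200 nM NKH477. cAMP is quantified by HTRF competition in DRD2-HEK293 cells containing 0.1 mM Ro20-1724.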

[19] = p53 small molecule agonists, cell-based qHTS assay with rat liver microsomes: qHTS cell viability counter screen (AID 1963580); note: nearly all actives have a fitted effect of over 45% in size
Summary of the method: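 Luminescent ATP readout (CellTiter-Glo, 30 min at room temperature) reports viability of p53RE-bla HCT-116 cells after 16 h at 37 C with test compounds under metabolic activation by rat liver microsomes and NADPH at 0.5 mg/mL final each.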

[20] = target: 5-hydroxytryptamine receptor 2A (Homo sapiens) (UniProt P28223); experiment: 5-hydroxytryptamine receptor 2A (HTR2A) small molecule antagonists, cell-based qHTS assay (AID 1963586); note: nearly all actives have a fitted effect of over 45% in size
Summary of the method: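 CHO cells stably expressing human HTR2A were plated for 18 h at 37 C, then loaded with calcium dye for 1 h. Compounds were preincubated 5 min at room temperature before DOI (4 nM solution) was added. Kinetic fluorescence was read for 3 min.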
% is set by controls: 0 for no effect and ±100 for the full control effect.

Beta-2 adrenergic receptor (Homo sapiens), sequence (P07550 whole entry, looked up): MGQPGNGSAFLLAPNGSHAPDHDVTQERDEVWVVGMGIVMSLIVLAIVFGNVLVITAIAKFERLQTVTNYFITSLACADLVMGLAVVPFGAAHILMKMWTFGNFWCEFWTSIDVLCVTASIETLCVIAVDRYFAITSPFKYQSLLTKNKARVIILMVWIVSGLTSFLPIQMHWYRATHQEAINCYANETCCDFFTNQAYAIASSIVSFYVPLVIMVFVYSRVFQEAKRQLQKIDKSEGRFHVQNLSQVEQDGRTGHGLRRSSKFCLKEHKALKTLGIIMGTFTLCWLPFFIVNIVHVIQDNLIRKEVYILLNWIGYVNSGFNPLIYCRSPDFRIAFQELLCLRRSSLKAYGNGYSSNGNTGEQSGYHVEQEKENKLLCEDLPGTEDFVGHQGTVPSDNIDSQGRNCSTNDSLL
5-hydroxytryptamine receptor 2A (Homo sapiens), sequence (P28223 whole entry, looked up): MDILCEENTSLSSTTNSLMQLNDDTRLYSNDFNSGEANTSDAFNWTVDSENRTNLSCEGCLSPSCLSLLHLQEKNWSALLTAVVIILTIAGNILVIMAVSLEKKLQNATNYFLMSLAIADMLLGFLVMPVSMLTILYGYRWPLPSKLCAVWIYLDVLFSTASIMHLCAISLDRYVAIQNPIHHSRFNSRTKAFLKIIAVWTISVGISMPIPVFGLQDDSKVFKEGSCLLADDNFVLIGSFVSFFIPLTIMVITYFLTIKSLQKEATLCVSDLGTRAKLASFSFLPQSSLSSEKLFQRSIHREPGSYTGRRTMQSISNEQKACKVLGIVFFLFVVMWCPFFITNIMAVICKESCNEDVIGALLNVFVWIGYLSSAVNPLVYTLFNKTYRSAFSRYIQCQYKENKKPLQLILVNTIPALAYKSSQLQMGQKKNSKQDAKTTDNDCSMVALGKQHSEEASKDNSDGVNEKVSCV
Muscarinic acetylcholine receptor M1 (Homo sapiens), sequence (P11229 whole entry, looked up): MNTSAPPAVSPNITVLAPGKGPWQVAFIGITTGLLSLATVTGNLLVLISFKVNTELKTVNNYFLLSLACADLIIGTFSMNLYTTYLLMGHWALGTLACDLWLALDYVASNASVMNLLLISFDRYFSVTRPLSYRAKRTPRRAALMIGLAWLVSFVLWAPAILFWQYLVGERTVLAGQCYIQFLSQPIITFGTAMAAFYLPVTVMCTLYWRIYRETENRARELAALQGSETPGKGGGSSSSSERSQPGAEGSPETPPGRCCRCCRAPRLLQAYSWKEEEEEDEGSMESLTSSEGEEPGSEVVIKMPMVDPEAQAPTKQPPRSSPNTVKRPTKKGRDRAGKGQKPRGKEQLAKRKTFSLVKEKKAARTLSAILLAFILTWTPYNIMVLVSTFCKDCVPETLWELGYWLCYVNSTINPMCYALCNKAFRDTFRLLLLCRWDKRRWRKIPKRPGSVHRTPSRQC
D(2) dopamine receptor (Homo sapiens), sequence (P14416 whole entry, looked up): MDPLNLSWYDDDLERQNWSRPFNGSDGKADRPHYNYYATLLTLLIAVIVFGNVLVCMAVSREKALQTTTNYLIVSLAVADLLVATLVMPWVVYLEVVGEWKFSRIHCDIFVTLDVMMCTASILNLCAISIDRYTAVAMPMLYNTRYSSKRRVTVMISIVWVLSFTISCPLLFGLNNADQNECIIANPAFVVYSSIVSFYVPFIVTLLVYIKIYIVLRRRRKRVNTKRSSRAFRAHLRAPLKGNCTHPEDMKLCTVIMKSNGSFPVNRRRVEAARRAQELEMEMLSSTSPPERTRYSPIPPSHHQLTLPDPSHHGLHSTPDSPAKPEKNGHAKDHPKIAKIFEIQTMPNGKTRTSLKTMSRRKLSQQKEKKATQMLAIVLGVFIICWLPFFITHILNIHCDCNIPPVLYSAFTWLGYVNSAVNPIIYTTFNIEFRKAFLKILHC
Gonadotropin-releasing hormone receptor (Homo sapiens), sequence (P30968 whole entry, looked up): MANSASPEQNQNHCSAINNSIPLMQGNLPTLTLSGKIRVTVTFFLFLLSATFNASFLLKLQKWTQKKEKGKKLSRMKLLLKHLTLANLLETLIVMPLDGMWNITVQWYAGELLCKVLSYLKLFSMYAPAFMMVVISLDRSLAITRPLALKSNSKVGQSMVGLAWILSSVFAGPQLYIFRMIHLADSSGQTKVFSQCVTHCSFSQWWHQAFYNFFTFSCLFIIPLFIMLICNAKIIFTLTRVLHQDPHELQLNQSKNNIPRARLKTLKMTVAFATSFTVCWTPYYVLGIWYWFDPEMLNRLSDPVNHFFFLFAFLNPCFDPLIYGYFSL
KiSS-1 receptor (Homo sapiens), sequence (Q969F8 whole entry, looked up): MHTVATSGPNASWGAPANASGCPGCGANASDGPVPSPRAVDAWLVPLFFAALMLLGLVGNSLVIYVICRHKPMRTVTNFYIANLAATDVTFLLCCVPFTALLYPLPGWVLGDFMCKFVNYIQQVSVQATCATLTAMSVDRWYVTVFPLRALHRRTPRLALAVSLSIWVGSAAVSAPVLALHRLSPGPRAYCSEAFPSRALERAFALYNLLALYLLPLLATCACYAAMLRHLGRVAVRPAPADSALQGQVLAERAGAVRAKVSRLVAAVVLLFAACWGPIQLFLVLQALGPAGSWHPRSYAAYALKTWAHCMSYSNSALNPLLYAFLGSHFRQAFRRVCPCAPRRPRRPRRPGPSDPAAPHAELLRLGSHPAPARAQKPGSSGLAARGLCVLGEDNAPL

Clc1cc(Cl)cc(Cl)c1
inactive: Potency [1] | Potency [2] | Potency [3] | outcome [4] | outcome [5] | Potency [6] | Potency [7] | Potency [8] | Potency [9] | Potency [10] | Potency [11] | Potency [12] | Potency [13] | Potency [14] | Potency [15] | Potency [16] | Potency [17] | Potency [18]

Cc1ccc(C(=O)Oc2ccc(C(O)CNC(C)(C)C)cc2OC(=O)c2ccc(C)cc2)cc1 (configuration not stated)
inactive: Potency [1] | Potency [2] | outcome [4] | outcome [5] | Potency [6] | Potency [19] | Potency [8] | Potency [20] | Potency [11] | Potency [12] | Potency [17]
active: Potency [3] 0.0535 µM | Potency [7] 0.397 µM | Potency [16] 0.0841 µM | Potency [18] 0.841 µM

CC(C)CCCC(C)(C)O
inactive: Potency [1] | Potency [2] | Potency [3] | outcome [4] | outcome [5] | Potency [6] | Potency [7] | Potency [8] | Potency [20] | Potency [10] | Potency [11] | Potency [12] | Potency [13] | Potency [14] | Potency [15] | Potency [17] | Potency [18]

BrC/C=C/CBr
inactive: activity change, negative = cytotoxicity [1] -3.14% [at 19 µM] | activity, positive = activation [2] -2.5% [at 19 µM] | activity change [3] 0.305% [at 11.8 µM, active compounds read high] | activation [4] -0.639% [at 15.8 µM] | activation [5] 0.681% [at 11.8 µM] | activation [6] -1.81% [at 13.6 µM] | activity change, negative = cytotoxicity [7] -4.11% [at 13.5 µM] | activity change, negative = cytotoxicity [19] -2.57% [at 13.5 µM] | activity change, negative = cytotoxicity [8] -2.07% [at 13.5 µM] | activity, negative = inhibition [20] -12.9% [at 12.7 µM] | activation [10] -0.944% [at 15.9 µM] | activity, negative = inhibition [11] -3.79% [at 12.6 µM] | activation [12] 1.37% [at 15.8 µM] | activation [13] -0.306% [at 19 µM] | activity change, negative = inhibition [14] -2.76% [at 18.9 µM] | activity change, negative = inhibition [15] -26% [at 19 µM] | Potency [16]

CCCCCCCCCCCCCCCCCl
inactive: activity change, negative = cytotoxicity [1] -5.35% [at 19 µM] | activity, positive = activation [2] -7.33% [at 19 µM] | activity change [3] 0.762% [at 11.8 µM, active compounds read high] | activation [4] 2.27% [at 15.8 µM] | activation [5] 0.033% [at 11.8 µM] | activation [6] 0.0918% [at 13.6 µM] | activity change, negative = cytotoxicity [8] -1.41% [at 13.5 µM] | activation [9] 0.101% [at 13.5 µM] | activity, negative = inhibition [20] 12.6% [at 12.7 µM] | activation [10] -4.65% [at 15.9 µM] | activity, negative = inhibition [11] -6.96% [at 12.6 µM] | activation [12] -0.468% [at 15.8 µM] | activation [13] -1.81% [at 19 µM] | activity change, negative = inhibition [14] -10.5% [at 18.9 µM] | activity change, negative = inhibition [15] -9.7% [at 19 µM] | Potency [16] | activation [17] -1.48% [at 19 µM] | activity change, negative = inhibition [18] 2.16% [at 18.9 µM]

O=Cc1ccccc1[N+](=O)[O-]
inactive: Potency [1] | Potency [2] | Potency [3] | outcome [4] | outcome [5] | Potency [6] | Potency [20] | Potency [10] | Potency [11] | Potency [12] | Potency [13] | Potency [14] | Potency [15] | Potency [16] | Potency [17] | Potency [18]

CC(=O)Nc1cccc(C)c1
inactive: Potency [1] | Potency [2] | Potency [3] | outcome [4] | Potency [6] | Potency [7] | Potency [19] | Potency [8] | Potency [9] | Potency [20] | Potency [10] | Potency [12] | Potency [13] | Potency [15] | Potency [17] | Potency [18]
